The panel holds about 83,000 compounds, 20% with a hit somewhere; the sample as a whole holds those more often.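 Negative percent growth values reflect cell death: -40 means 40% of the cells present at the start died, and -100 means all died.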 The source made the active and inactive calls. The calls were made as follows: active = growth percent below 10; inactive = the rest.
What was measured:
Assay in all cases: NCI-60 one-dose screen, 48 h (100 = growth as untreated, 0 = no growth, -100 = all killed)
[1] = test system: HCT-15 colon; conditions: 10 µM unless noted
[2] = test system: HT29 colon; conditions: 10 µM unless noted
[3] = test system: SNB-75 CNS; conditions: 10 µM unless noted
[4] = test system: SNB-19 CNS; conditions: 10 µM unless noted
[5] = test system: U251 CNS; conditions: 10 µM unless noted
[6] = test system: PC-3 prostate; conditions: 10 µM unless noted
[7] = test system: SK-MEL-5 melanoma; conditions: 10 µM unless noted
[8] = test system: UACC-62 melanoma; conditions: 10 µM unless noted
[9] = test system: LOX IMVI melanoma; conditions: 10 µM
[10] = test system: SK-MEL-28 melanoma; conditions: 10 µM unless noted

Measured: growth

O=C(O)Cc1ccc(Cl)cc1
inactive: [1] 112% | [2] 107% | [3] 102% | [4] 108% | [5] 104% | [6] 85.7% | [7] 114% | [8] 110% | [9] 103% | [10] 132%

CCCCCCCCCCCCCCCCCCSC(=N)N
inactive: [1] 66.6% | [2] 28.4% | [3] 88.6% | [4] 89.2% | [5] 72.3% | [6] 65% | [7] 98.3% | [8] 77.6% | [9] 52.7% | [10] 93.5%

CC(=O)Nc1ncc(S(=O)(=O)c2ccc([N+](=O)[O-])cc2)s1
inactive: [1] 105% | [2] 108% | [3] 103% | [4] 114% | [5] 108% | [6] 101% | [7] 113% | [8] 102% | [9] 106% | [10] 111%

NNc1ncnc2c1ncn2C1OC(CO)C(O)C1O (stereo not given)
inactive: [1] 11.2% | [3] 94.2% | [4] 57.8% | [5] 39.7% | [6] 32.3% | [7] 88.4% | [8] 60.5% | [9] 32.6% | [10] 88.8%
active: [2] 9.12%

Cc1ccc(C)c(CN(C)C)c1O
inactive: [1] 121% | [2] 115% | [3] 84.2% | [4] 122% | [5] 99.6% | [6] 102% | [7] 107% | [8] 117% | [9] 98.9% | [10] 102%

Nc1nc2nnc(-c3ccccc3)c(-c3ccccc3)n2n1
inactive: [1] 94.7% | [2] 97.4% | [3] 91.4% | [4] 80% | [5] 111% | [6] 86.5% | [7] 86.5% | [8] 87.8% | [9] 87.6% | [10] 86.3%

CC1(C)CC(=O)C=C(N)C1
inactive: [1] 102% | [2] 96.1% | [3] 76.1% | [4] 105% | [5] 98.8% | [6] 93% | [7] 131% | [8] 98.5% | [9] 98.1% | [10] 104%

Cc1cc(Nc2ccc3c(c2)OCO3)c2cc3c(cc2n1)OCO3
active: [4] 0.716%
inactive: [1] 19.9% | [2] 15.8% | [3] 25.6% | [5] 19.9% | [6] 10.6% | [7] 22.6% | [8] 34% | [9] 14.3% | [10] 34.2%

CCOC(=O)C(CCC#N)(CCC#N)C(=O)OCC
inactive: [1] 98.7% | [2] 111% | [3] 80.9% | [4] 100% | [5] 102% | [6] 97.6% | [7] 102% | [8] 103% | [9] 111% | [10] 107%

COC(=O)c1cccc([N+](=O)[O-])c1
inactive: [1] 105% | [2] 101% | [3] 120% | [4] 98.6% | [5] 97.4% | [6] 97.4% | [7] 98.9% | [8] 98.7% | [9] 100% | [10] 102%

COCC(N)=O
inactive: [1] 100% | [2] 102% | [3] 102% | [4] 107% | [5] 104% | [6] 94.6% | [7] 102% | [8] 109% | [9] 99.7% | [10] 121%

Cc1ccc(C)c2c1CCC2=O
inactive: [1] 100% | [2] 105% | [3] 86.1% | [4] 93% | [5] 103% | [6] 98.6% | [7] 97.5% | [8] 99.9% | [9] 96.2% | [10] 104%

CC(=O)N(C)N=Nc1ccc(C)cc1
inactive: [1] 107% | [2] 116% | [3] 93.2% | [4] 101% | [5] 106% | [6] 97.7% | [7] 103% | [8] 101% | [9] 98.1% | [10] 116%

Cc1ccc(O)c(N)c1
inactive: [1] 106% | [2] 112% | [3] 87.7% | [4] 101% | [5] 103% | [6] 94.7% | [7] 103% | [8] 81.5% | [9] 105% | [10] 122%

CCN(Cc1ccc(Cl)c(Cl)c1)c1ccc2nc(N)nc(N)c2c1C
active: [1] -82.1% | [2] -79.1% | [3] -94.7% | [4] -97.4% | [5] -92% | [6] -62.2% | [7] -98.2% | [8] -86.1% | [9] -87.5% | [10] -95.4%

CC(=O)NC(CCc1ccc(Cl)c(Cl)c1)c1cccc(O)c(=O)c1 (stereo not given)
active: [7] -31.8% | [8] -57.7% | [9] -2.69%
inactive: [1] 29.9% | [2] 27.6% | [3] 18.7% | [4] 23.7% | [5] 13.7% | [6] 38.9% | [10] 19.5%

COc1ccc2c(ccc[n+]2C)c1
inactive: [1] 93.5% | [2] 93% | [3] 78.3% | [4] 101% | [5] 96.7% | [6] 119% | [7] 103% | [8] 95.5% | [9] 105% | [10] 111%

COC1OC(CO)C(OC)C(O)C1O (stereo not given)
inactive: [1] 100% | [2] 110% | [3] 103% | [4] 105% | [5] 99.6% | [6] 103% | [7] 103% | [8] 96.2% | [9] 95.6% | [10] 95.9%

CCOC(=O)C(=O)CC(=O)c1ccccc1
inactive: [1] 102% | [2] 103% | [3] 91.7% | [4] 100% | [5] 93.3% | [6] 89.4% | [7] 95% | [8] 93.3% | [9] 98.6% | [10] 106%

C=COC(=O)CCOCC(CC)CCCC (stereo not given)
inactive: [1] 104% | [2] 104% | [3] 97.2% | [4] 104% | [5] 102% | [6] 98.2% | [7] 107% | [8] 99.5% | [9] 98.8% | [10] 113%

Cc1c(-c2ccc(C3CCCCC3)cc2)nc2ccc(F)cc2c1C(=O)O
active: [9] 8.7%
inactive: [1] 25.1% | [2] 31.6% | [3] 62.7% | [4] 61.7% | [5] 44.2% | [6] 44.9% | [7] 32.9% | [8] 43.3% | [10] 60.8%

COc1cccc(C(=O)NNC(=O)c2cccc3ccccc23)c1
inactive: [1] 100% | [2] 98.2% | [3] 98.7% | [4] 110% | [5] 102% | [6] 106% | [7] 107% | [8] 128% | [9] 98.5% | [10] 117%

Cc1cc(Cc2ccccc2)c(O)c(Cc2ccccc2)c1
inactive: [1] 89.8% | [2] 104% | [3] 75.5% | [4] 102% | [5] 86.5% | [6] 88.3% | [7] 98.6% | [8] 71.4% | [9] 80.7% | [10] 106%

O=C(O)CCCCCNC(=O)OCc1ccccc1
inactive: [1] 103% | [2] 108% | [3] 74% | [4] 105% | [5] 94.9% | [6] 95.3% | [7] 111% | [8] 101% | [9] 104% | [10] 106%

Nc1cc2ccccc2c(O)c1O
active: [9] -52.6%
inactive: [1] 16% | [2] 95.8% | [3] 90.4% | [4] 90.2% | [5] 40.2% | [6] 43.7% | [7] 74.7% | [8] 90.9% | [10] 110%

Cc1cc(C(=O)NN)c(C#N)c(=O)[nH]1
inactive: [1] 105% | [2] 124% | [3] 84.6% | [4] 95.3% | [5] 104% | [6] 91.1% | [7] 95.7% | [8] 89.8% | [9] 97.7% | [10] 91.8%

CC(C)C(C)(C)C(=O)C(C)(C)C(C)(C)C
inactive: [1] 96.9% | [2] 98.1% | [3] 109% | [4] 102% | [5] 92.9% | [6] 98.8% | [7] 101% | [8] 102% | [9] 93.3% | [10] 104%

COc1cccc2c1Cc1ccccc1-2
inactive: [1] 114% | [2] 100% | [3] 110% | [4] 94.4% | [5] 103% | [6] 91.1% | [7] 100% | [8] 99.3% | [9] 80.3% | [10] 115%

O=S(=O)(OCCOS(=O)(=O)c1ccccc1)c1ccccc1
inactive: [1] 91.9% | [2] 92.2% | [3] 93.6% | [4] 104% | [5] 92.6% | [6] 94.4% | [7] 93.6% | [8] 95.4% | [9] 91.7% | [10] 112%

CCN(CC)CCN1CNC(=S)NC1
inactive: [1] 106% | [2] 104% | [3] 107% | [4] 104% | [5] 105% | [6] 101% | [7] 104% | [8] 105% | [9] 95.8% | [10] 114%

Reference: PubChem BioAssay (NCI)
